According to PubChem BioAssay AID485318 (Broad Institute, 2010):
Among all 1,400 compounds or so, fewer than 10 were called active. The list is a sample of the results. Unmarked numbers belong to inactive results.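 How the source made its calls: active means fluorescence-lowering compounds whose fitted half-maximal concentration is at or below ten times the highest valid dose tested; inconclusive means flat curve at 30 to 70% inhibition, or poor fit; inactive means the rest.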

molecular target: Histone deacetylase 3 (Homo sapiens) (UniProt O15379); experiment: inhibition of human HDAC3 enzymatic activity – biochemical, fluorescence, cherry-picked samples, counter-screen for JMJD2C/GASC1 demethylase inhibitor project, dose response (AID 485318); settings: recombinant HDAC3, fluorogenic peptide/trypsin coupled; series mostly up to 12 µM; activity change, negative = inhibition: at the top concentration;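 further: enzyme preincubated with compound before substrate and trypsin were added; 0% = neutral control wells and -100% = SAHA positive control wells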
Sequence (O15379 whole entry, looked up): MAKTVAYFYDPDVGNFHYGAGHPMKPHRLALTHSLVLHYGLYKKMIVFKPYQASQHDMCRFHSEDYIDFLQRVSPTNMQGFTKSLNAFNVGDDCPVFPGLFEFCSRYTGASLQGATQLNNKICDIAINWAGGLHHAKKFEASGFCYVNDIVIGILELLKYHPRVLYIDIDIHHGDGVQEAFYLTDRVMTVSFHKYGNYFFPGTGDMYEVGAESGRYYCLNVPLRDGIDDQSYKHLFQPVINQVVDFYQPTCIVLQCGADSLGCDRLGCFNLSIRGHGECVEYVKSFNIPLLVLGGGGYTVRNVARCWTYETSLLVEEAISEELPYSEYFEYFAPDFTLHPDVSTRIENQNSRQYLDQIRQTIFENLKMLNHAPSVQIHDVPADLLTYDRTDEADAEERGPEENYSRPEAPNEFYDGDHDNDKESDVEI

Compared with `C[C@H]1CN(CCc2ccccc2)C(=O)[C@@H]1CC(=O)NCc1ccccc1`, `COC(=O)[C@]1(Cc2ccccc2)N[C@H](CN(C)S(=O)(=O)c2ccc(F)cc2)[C@@H]2C(=O)N(Cc3ccccc3)C(=O)[C@@H]21` is higher in “activity change, negative = inhibition” value: -0.42% for the first, 0.164% for the second.

Going from `COc1ccc(NC(=S)NNC(=O)c2ccc(S(=O)(=O)N3CCOCC3)cc2)cc1` to `Cc1noc(C)c1COc1ccc(C(=O)OC(C)C(=O)Nc2ccc(N3CCOCC3)cc2)cc1` (configuration not stated), the “activity change, negative = inhibition” value falls from 0.24% to 0.0949%.

Going from `CN(c1ccc(OCC(=O)N2CCCCC2)cc1)S(=O)(=O)c1cccs1` to `COc1ccc(C2CC(c3cccs3)=NN2S(=O)(=O)c2ccc(C)cc2)cc1` (configuration not stated), the “activity change, negative = inhibition” value rises from -0.149% to 0.501%.

Going from `Nc1c(Cl)ncnc1NCc1cccnc1` to `CSc1nc(N)nc2c1ncn2CC(=O)NCCNc1ccc([N+](=O)[O-])cn1`, the “activity change, negative = inhibition” value falls from 0.296% to -0.105%.

Compared with `CCC(C)C(NC(=O)OC(C)(C)C)C(=O)NC(C(=O)N1CCCC1C(N)=O)C(C)CC` (configuration not stated), `COc1ccc(NC(=O)Nc2cccc3c2O[C@H](CN(C)C(=O)NC(C)C)[C@@H](C)CN([C@H](C)CO)C3=O)cc1` is lower in “activity change, negative = inhibition” value: 0.796% for the first, -0.142% for the second.

Going from `COc1cc(OC)cc(C(=O)Nc2ccc(-n3cnnn3)c(C)c2)c1` to `CCOCCc1nnc(NC(=O)c2ccc(OC)c(OC)c2)s1`, the “activity change, negative = inhibition” value falls from -0.279% to -1.23%.

Going from `N#CCCn1c(SCC(=O)N2CCN(S(=O)(=O)c3ccccc3)CC2)nc2ccccc21` to `Nn1cc(-c2ccccc2)nc1SCC(=O)N1CCN(S(=O)(=O)c2ccc3ccccc3c2)CC1`, the “activity change, negative = inhibition” value falls from 0.508% to -0.203%.

First: CCOC(=O)Nc1cc(C)c(Cl)cc1OC
Second: CCOc1ccc(CN(C)CC(=O)Nc2cc(C)c(C)cc2[N+](=O)[O-])cc1
The “activity change, negative = inhibition” value of the first is higher: 1.18% for the first, -0.108% for the second.

First: Cc1onc(-c2ccccc2)c1C(=O)Nc1c(C)n(C)n(-c2ccccc2)c1=O
Second: O=C(Cc1sc(-c2ccccc2)nc1-c1ccccc1)Nc1ccccc1
The “activity change, negative = inhibition” value of the first is higher: 0.51% for the first, -0.152% for the second.

Compared with `CS(=O)(=O)N(CC(=O)Nc1ccccc1C(=O)NCCc1ccccc1)c1ccc2c(c1)OCCO2`, `COc1ccc(CCNC(=O)N2c3ccccc3Sc3ccccc32)cc1` is higher in “activity change, negative = inhibition” value: 0.133% for the first, 1.25% for the second.

Going from `CCOC(=O)c1[nH]c(C)c(/C(O)=C2\C(=O)C(=O)N(CCCN(CC)CC)C2c2cccnc2)c1C` (configuration not stated) to `CC1=C(C(=O)OC(C)C)C(c2ccccc2)NC(=S)N1C` (configuration not stated), the “activity change, negative = inhibition” value falls from 0.131% to -0.136%.

First: CCC(=O)Nc1ccc(NC(=O)CSc2nnnn2C(C)C)cc1
Second: CCc1ccc(NC(=O)CSc2nnc(CNC(=O)c3c(F)cccc3Cl)o2)cc1
The “activity change, negative = inhibition” value of the first is higher: 0.553% for the first, 0.0315% for the second.

First: C[C@@H]1CCCCCCCCC(=O)OCCN(C(=O)OC(C)(C)C)[C@H](C)CCCCCCCCC(=O)OCCN(C(=O)OC(C)(C)C)[C@H](C)CCCCCCCCC(=O)OCCN1C(=O)OC(C)(C)C
Second: CN(C(=O)c1ccc(NC(=O)Cc2ccc(NC(=O)C3CCN(C(=O)C4CCC4)CC3)cc2)cc1)C1CC1
The “activity change, negative = inhibition” value of the first is lower: 0.233% for the first, 0.986% for the second.

Going from `Cc1ccc(S(=O)(=O)Nc2ccc3c(c2)CC(=O)N([C@H](C)CO)C[C@@H](C)[C@H](CN(C)S(=O)(=O)c2ccccc2)O3)cc1` to `C[C@H]1CN([C@@H](C)CO)C(=O)Cc2cc(NS(=O)(=O)c3cccs3)ccc2O[C@H]1CN(C)S(=O)(=O)c1cn(C)cn1`, the “activity change, negative = inhibition” value falls from 1.04% to -0.706%.

First: COc1ccccc1OCCOCCn1cnc2ccccc2c1=O
Second: O=c1c2ccccc2nc2c3ccccc3c(NCc3ccco3)nn12
The “activity change, negative = inhibition” value of the first is lower: -0.761% for the first, 0.625% for the second.

First: O=[N+]([O-])c1cc(/C=N/Nc2nc3ccccc3[nH]2)c(O)cc1O
Second: CSc1nc(N)nc2c1ncn2CC(=O)N[C@H](CO)Cc1c[nH]c2ccccc12
The “activity change, negative = inhibition” value of the first is higher: 0.0861% for the first, -0.258% for the second.

First: CC(=O)C[C@@H](O)CC(=O)[C@H]1OC(=O)[C@H](C)CCCCc2ccccc21
Second: C/C(=N\Nc1nc(C(=O)O)cs1)c1ccccc1
The “activity change, negative = inhibition” value of the first is higher: -0.548% for the first, -0.586% for the second.

First: CC[C@]12c3[nH]c4ccccc4c3CCN1C(=O)C(CC(=O)NCCCOC)C[C@@H]2C(=O)N1CCN(C(=O)c2ccco2)CC1 (some centres not stated)
Second: O=C(NCC(c1ccco1)N1CCN(c2ccc(F)cc2)CC1)OCc1ccccc1 (configuration not stated)
The “activity change, negative = inhibition” value of the first is higher: 0.706% for the first, 0.174% for the second.

Going from `O=C1CCCc2c1nc(-c1ccccc1)n2O` to `c1ccc(-c2ccccc2OCCN2CCCC2)cc1`, the “activity change, negative = inhibition” value falls from 0.0393% to -0.955%.

Compared with `COc1ccc(/C=C/C(=O)NC(=S)NNC(=O)Cc2cccs2)cc1OC`, `O=C(CCN1C(=O)/C(=C/c2ccc(F)cc2)SC1=S)N[C@@H](CO)Cc1ccccc1` is higher in “activity change, negative = inhibition” value: -0.579% for the first, -0.0269% for the second.

First: Cc1ccc(N2CC(C(=O)Nc3ccc(N(C)C)cc3)CC2=O)cc1C (configuration not stated)
Second: Cc1cccc(C)c1N1C(=O)c2cccc([N+](=O)[O-])c2C1=O
The “activity change, negative = inhibition” value of the first is higher: 0.359% for the first, -0.27% for the second.

Compared with `COc1ccc(NN=Nc2nc3c([nH]2)c(=O)n(C)c(=O)n3C)cc1`, `COc1ccc(NC(=S)NCCCn2ccnc2)cc1` is lower in “activity change, negative = inhibition” value: 0.508% for the first, -0.13% for the second.

First: O=C1CC2(CCN(C(=O)c3ccccc3Cl)CC2)Oc2ccccc21
Second: CCN(CC)C(=O)C1c2ccccc2Oc2ccccc21
The “activity change, negative = inhibition” value of the first is higher: 0.607% for the first, -0.357% for the second.

Compared with `CC(=O)Nc1ccc2c(c1)C(C)(C)C(C)N2C` (configuration not stated), `CC(=O)c1c(C(C)=O)c(C)n(NC(=O)c2ccncc2)c1C` is higher in “activity change, negative = inhibition” value: -1.19% for the first, 0.563% for the second.

Compared with `O=C(O)c1ccnc(C(=O)O)c1`, `CC(C)(C)NC(=O)CSc1nc2cccnc2n1C1CCCCC1` is higher in “activity change, negative = inhibition” value: -0.152% for the first, 0.349% for the second.

Compared with `CCOc1ccc(N=Cc2c(O)n(-c3cccc(C)n3)c(=O)c3ccccc23)cc1`, `COc1ccccc1N1CCN(c2nc3c(C)cccn3c(=O)c2C=O)CC1` is lower in “activity change, negative = inhibition” value: 0.766% for the first, 0.107% for the second.

First: CCOC(=O)C1CCN(S(=O)(=O)c2cccc(-c3cn4cc(Cl)ccc4n3)c2)CC1
Second: CN1CCN(c2nc3ccccn3c(=O)c2/C=C(\C#N)S(=O)(=O)c2ccc(Cl)cc2)CC1
The “activity change, negative = inhibition” value of the first is lower: 0.424% for the first, 1.17% for the second.

Compared with `O=C1CC(N2CCC(O)(c3ccc(Cl)cc3)CC2)C(=O)N1Cc1ccc(N2CCCC2=O)cc1` (configuration not stated), `CCS(=O)(=O)N1CCN(c2ccc([N+](=O)[O-])c(N3CCOCC3)c2)CC1` is lower in “activity change, negative = inhibition” value: 0.431% for the first, -0.0167% for the second.

First: CS(=O)(=O)c1ccccc1-c1nnc(NC(=O)c2ccc3ncsc3c2)o1
Second: CCNC(=O)c1ccc2c(c1)S(=O)(=O)c1ccccc1C2=O
The “activity change, negative = inhibition” value of the first is lower: -1.47% for the first, 0.35% for the second.

First: CCc1nn2c(N3CCOCC3)cc(C)nc2c1-c1ccc(F)cc1
Second: CN1CCN(Cc2c(C#N)c3ccccc3n2C)CC1
The “activity change, negative = inhibition” value of the first is higher: 0.143% for the first, -0.48% for the second.

Going from `CN(C)CCCNC1=CC(=O)OC12CCCCC2` to `CCCn1nnnc1SCC(=O)NCc1ccc2c(c1)OCO2`, the “activity change, negative = inhibition” value rises from -0.144% to 0.24%.
